Bioassay records from PubChem BioAssay.
Pf growth 48h: inhibits P. falciparum growth in the first generation, 48 h. P. falciparum luciferase growth in erythrocytes, 48 h. hit rate 5.9% among 310,000. AID 504832. Potency, µM (series often up to 28.7 µM), inactives show at the highest dose activity change, negative = inhibition, actives largely listed as inhibitors; note: potency is the fitted concentration of half-maximal effect
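Here the parasites carry a stable luciferase gene and grow inside erythrocytes in Albumax-based RPMI medium with compound for one erythrocytic cycle. Activity is scored as loss of luminescent signal.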
MARV entry inh: inhibitors of Marburg virus binding or cell entry | Marburg virus pseudotyped entry inhibition, cell reporter | Potency, µM (titrated, usually from 37.8 µM), inactives show at the top dose activity change, negative = inhibition, actives largely listed as inhibitors | hit rate 1.8% among 300,000 | AID 540276; calls by dose curve; tested in HEK293 cells; note: potency is the fitted concentration of half-maximal effect
HCMV antiviral: human cytomegalovirus inhibition; AID 1259415; hit rate 4.5% among 410,000; HFF cells, HCMV-luciferase reporter, 72 h; active compounds read low; activity change, negative = inhibition, % at 57.5 µM; in the data active = activity change below about -60%; inconclusive = no clear call, values can overlap the other calls; inactive = above about -39%
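Two compound doses tested in HFFs infected with HCMV-luciferase, MOI 1 PFU/cell, 72 h at 37C. Lysate luminescence read with OneGlo; data normalized against buffer-only and 10uM Salinomycin inhibitor controls.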
LASV entry inh: blocks Lassa virus binding to or entry into cells; Lassa virus pseudotype entry inhibition, cell reporter; Potency, µM (doses to about 37.9 µM), for inactives: top-dose activity change, negative = inhibition, usual class: inhibitors; hit rate 1.2% among 300,000; AID 540256; calls by dose curve; tested in HEK293 cells; note: potency is the fitted concentration of half-maximal effect; nearly all actives have a fitted effect of over 50% in size
Pf growth 96h: inhibits malaria parasite growth, 96 h. P. falciparum luciferase reporter growth, 96 h. Potency, µM (top dose mostly 28.7 µM), for inactives: at the highest dose activity change, negative = inhibition, usual class: inhibitors. hit rate 6.9% among 320,000. AID 504834; note: potency is the fitted concentration of half-maximal effect
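Luminescence readout: decreased luciferase signal marks inhibited growth of reporter-expressing P. falciparum in infected red cells (2% hematocrit, 0.05% parasitemia final), exposed to compound two generations (96 h, 37 C, 5% CO2).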
HCV inhibitor: blocks hepatitis C virus | Huh7.5.1 HCVcc-Cre infection, luciferase reporter, 44 h | Potency, µM (titrated, usually from 41.8 µM), without a hit: top-dose activity change, negative = inhibition, usual class: inhibitors | hit rate 3.4% among 340,000; note: potency is the fitted concentration of half-maximal effect
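Cells (1,000/well) were plated 4 h before compound, then infected with HCVcc-Cre virus (~0.5 moi). After 44 h further culture, infection was read as luciferase luminescence following a 15 min substrate incubation at room temperature.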
The depositor's hits bear a star; u = inconclusive; x = no result given; ! = a repeat was not active; [ ] = remark or other dose. Rows were chosen to be rich in hits. Some 14% of all compounds tested hit in one or more screens of this group. Unless noted, calls come from the whole dose curve; as a rule, active = well fitted inhibition curve with a large enough effect; inconclusive = small, poorly fitted or top-dose-only effect, or another doubt; inactive = no such curve, though single readings can be large or run the other way. % is set by controls: 0 for no effect and ±100 for the full control effect.

SMILES | Pf growth 48h | MARV entry inh | HCMV antiviral | LASV entry inh | Pf growth 96h | HCV inhibitor
O=C(Nc1cc(Cl)ccc1Cl)C1(c2cccs2)CCOCC1 | x | x | 11 | u | x | x
CCC(=O)N1N=C(c2ccc(NS(=O)(=O)c3ccccc3)cc2)CC1c1ccco1 (stereo not drawn) | x | x | -40 | x | x | 11µM*
CN1CCN(c2ccc(S(=O)(=O)N3CCCCC3)cc2NC(=O)CCc2ccccc2)CC1 | 9.3µM* | x | -24 | x | u | -21%
Cc1cccnc1NCc1ccc(O)c2ncccc12 | u | u | u | u | 34% | 10µM*
CCOc1ccc(-c2csc(NC(=O)CSCC(=O)O)n2)c2ccccc12 | 17% | 7%[46.1 µM] | -5 | -9% | 10% | 8%
COc1ccc(S(=O)(=O)N2CC(C)N(C(=O)N3CCOCC3)C2)cc1 (stereo not drawn) | 17% | 0%[46.1 µM] | -22 | 0% | -1% | 9%
O=C(O)c1sccc1S(=O)(=O)N1CCOCC1 | -21% | x | 0 | x | -7% | -3%
COC(=O)c1c(SC)nc2ccccc2c1OCc1ccc(C)cc1C | x | x | -16 | 21%[46.1 µM] | x | x
Cc1cccc(NC(=S)NC2CCSc3ccccc32)c1 (stereo not drawn) | 12µM* | u | -36 | 7%[46.1 µM] | u | u
Cc1nc(/N=C(\N)Nc2ccccc2)nc2ccccc12 | 59% | 0% | x | x | -15% | x
COc1ccc(-c2noc(C3CCCN(C(=O)c4ccccc4C)C3)n2)cc1 (stereo not drawn) | u | u | -39 | -29%[46.1 µM] | u | 32µM*
Cc1ccc(N2CCN(C(CCc3ccccc3)C(=O)Nc3c(C)cccc3C)CC2)cc1 (stereo not drawn) | x | x | 123 | x | x | x
O=[N+]([O-])c1cc(S(=O)(=O)N2CCCCC2)ccc1NCCCN1CCOCC1 | u | 4% | u | 17% | 1.5µM* | 23%
COc1ccc(OC)c(S(=O)(=O)NCCc2sc(-c3ccc(C)cc3)nc2C)c1 | x | x | -5 | -2%[46.1 µM] | x | x
Cc1cc(NC(=O)c2cccc(Cl)c2)n[nH]1 | 167% | x | 59 | x | 102% | 16%
COc1ccc(C(=O)Nc2cccc(C(=O)O)c2)cc1S(=O)(=O)N1CCCC1 | 119% | 3% | 48 | -8% | 1% | 14%
Cc1ccc(C(=O)Nc2ccc(Nc3ccccc3)cc2)cc1C | x | 10%[46.1 µM] | -21 | -9%[46.1 µM] | x | u
Cc1cc(C)c(NC(=O)C(=O)NCCc2csc(-c3ccc(F)cc3)n2)c(C)c1 | x | x | -26 | 2%[46.1 µM] | x | x
CN(Cc1ccc(Cl)c(Cl)c1)C(=O)c1ccccc1SCC(=O)N1CCCC1 | u | -17%[46.1 µM] | -99* | -12% | u | -19%
CON(C)C(=O)/C=C/[C@@H](CC1CCCC1)NC(=O)C(F)(F)F | x | x | -14 | x | x | x
FC(F)(F)c1cnc(-c2cnc(-c3ccncc3)nc2)c(Cl)c1 | 59% | u | 60 | -1% | 107% | -29%
COc1ccccc1NC(=O)C1=C(C)Nc2ncnn2C1c1ccc[nH]1 (stereo not drawn) | x | x | 3 | 2%[46.1 µM] | x | x
Cc1ccc(S(=O)(=O)N[C@H](C(=O)OCC(=O)N2N=C(c3ccc(Cl)cc3)CC2c2ccco2)C(C)C)cc1 (stereo partly drawn) | 10µM* | u | 82 | u | u | 13µM*
O=[N+]([O-])c1ccc(-c2csc(Nc3ccccc3)[n+]2Cc2ccccc2)cc1 | 5.2µM* | 12% | 29 | -2% | u | -1%
CCN(CC(=O)Nc1c(F)cccc1F)C(=O)CSCc1ccc(C)cc1 | x | x | -15 | x | x | x
SMILES | Pf growth 48h | MARV entry inh | HCMV antiviral | LASV entry inh | Pf growth 96h | HCV inhibitor
Cc1ccccc1CNc1ncnc2cc(Cl)ccc12 | x | 4% | u | -6% | u | -60%
CCOc1ccc(CN(C)C(=O)CCc2ccc(S(=O)(=O)N3CCCCCC3)cc2)cc1 | 13µM* | x | -60* | x | u | 4µM*
CC(=O)c1ccc(N2CCN(S(=O)(=O)c3ccc4c5c3CC(=O)N5CC(C)S4)CC2)cc1 (stereo not drawn) | 3.3µM* | x | x | x | u | u
CCOC(=O)c1[nH]c(C)c(C(=O)c2cc(F)ccc2F)c1C | 29% | u | -86* | -16% | x | u
NC1=NC[C@H](Cc2ccc(O)cc2)N1CCc1cccc(F)c1 | 13µM* | x | -20 | x | 2.3µM* | -4%
CCCc1nc2sc3ccccc3c(=O)c2c(=O)n1Cc1ccc(OC)cc1 | u | -2%[46.1 µM] | -9 | 11% | 10µM* | u
O=C1c2c(-c3ccc(Br)cc3)noc2CCN1Cc1cn(Cc2ccccc2)nn1 | x | x | -35 | x | x | x
CCCCNC(=O)COC(=O)c1c2c(nc3ccccc13)/C(=C/c1cccs1)CC2 | -25% | u | 78 | u | u | 2.2µM*
CCOC(=O)CC(=O)CSc1nc(-c2cccnc2)cc(C)c1C#N | 31% | 2% | 24 | -3% | -5% | 3%
COc1ccccc1NC(=O)Cn1c(SCC(=O)NCc2ccccc2)nc2ccccc21 | x | x | 54 | 24%[46.1 µM] | x | x
Cc1nnc2c(N3CCN(c4ccccc4F)CC3)nc3ccccc3n12 | x | x | -15 | u | x | x
CCc1ccc(C(=O)c2cn(CC(=O)Nc3ccc(Cl)cc3)c3cc4c(cc3c2=O)OCO4)cc1 | x | 4.5µM* | 13 | u | x | x
COC(=O)CN(c1ccc(OC)cc1OC)S(=O)(=O)c1ccccc1[N+](=O)[O-] | 0% | -16%[46.1 µM] | -39 | 4% | 4% | 8%
CC(=O)OC1(C(C)=O)CCC2C3CC(C(F)(F)F)C4=CC(=O)CCC4(C)C3CCC21C (stereo not drawn) | x | 8.9µM* | -29 | u | x | u
O=C(CNc1ccccc1)N/N=C/c1cn(-c2ccccc2)nc1-c1ccccc1 | 12µM* | u | -29 | 6% | u | 21%
CCOC(=O)[C@]12CCCC=C1N(Cc1ccco1)C(=O)[C@H](CC(=O)N1CCSCC1)C2 | x | x | -82* | x | x | x
C#CCN(C[C@@H]1[C@@H](OC(=O)NCc2ccco2)[C@@H](OC(=O)NCc2ccco2)Cn2c(=O)ccc(=O)n21)S(=O)(=O)c1ccc(C)cc1 | x | x | -101* | x | x | x
Cc1cccc(C)c1NC(=O)CN(C)C(=O)CC1Sc2ccccc2NC1=O (stereo not drawn) | 1% | u | 17 | 2% | -8% | -1%
Cc1ccc(N2C(=O)c3n[nH]c(C)c3C2c2cccnc2)cc1 (stereo not drawn) | 25% | 29% | -4 | 5% | 68% | 11%
O=C(c1ccc(F)cc1)n1nc(-c2cccnc2)nc1NCc1ccc(F)cc1 | x | u | 5 | 0%[46.1 µM] | x | x
